Screening data as filed in PubChem BioAssay.
Pf Dd2 inh: Plasmodium falciparum Dd2 growth inhibition | Potency, µM (doses to about 28.9 µM), for the others: at the highest dose activity, negative = inhibition, usual class: inhibitors | actives 4.3% (n = 120,000) | P. falciparum Dd2 growth, SYBR Green, 72 h | AID 1347417; active = well fitted inhibition curve with a large enough effect;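 also: plate controls were DMSO vehicle for no effect and reference drug for full effect; nearly all actives have a fitted effect of over 65% in size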
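Readout: SYBR Green fluorescence, 485 nm excitation, 535 nm emission, after ~16 h lysis at 37C. Before that, Dd2-infected red cells (2.5% hematocrit) grew 72 h with compound, 29 uM top final concentration.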
The depositor's hits bear a star; i = inactive; [ ] = remark or other dose. This is one part of a sample in which hits are shown more often than they occur. Potency is read from the fitted curve at half-maximal effect.

SMILES	Pf Dd2 inh
COc1ccc(CCNC(=O)CCCN2C(=O)COc3ccc(C(C)=O)cc32)cc1OC	i
O=C(NC1CCS(=O)(=O)C1)C1CCN(c2cnn(Cc3ccccc3)c(=O)c2)C1 (stereo not drawn)	-21%
COc1ccc(-c2cc(N3CCCC(NC(=O)c4cc(C)ccc4C)C3)n[nH]2)cc1 (stereo not drawn)	-7%
Cc1noc(C)c1C(=O)NC1CCCc2c1[nH]c1ccc(F)cc21 (stereo not drawn)	-11%
Cc1ccccc1Nc1nn2c(=O)c3ccc(C(=O)NCC(C)c4ccccc4)cc3nc2s1 (stereo not drawn)	13µM*
COC1CCN(c2ccc(-c3nc(COc4ccccc4)no3)cn2)CC1	i
O=C1CCCCC(CNC(=O)c2cccnc2)N1 (stereo not drawn)	0%
NC(=O)CN1CCC(C(=O)NCc2cn3cccnc3n2)CC1	3%
Cc1cnc(C(=O)NC2C[C@H]3CC[C@@H](C2)N3C(=O)COc2ccccc2)cn1 (stereo partly drawn)	i
COCCn1ncc(N2CCC(NC(=O)c3ccc(C(C)C)cc3)CC2)cc1=O	-6%
Cc1ccc(OCCSc2nnc(-c3cccs3)o2)cc1Cl	80%
COc1ccc(C2(c3nc(C4CC(=O)N(C5CCCCC5)C4)no3)CC2)cc1 (stereo not drawn)	11µM*
CN1CCC(N2CCN(S(=O)(=O)c3cccc(F)c3)CC2)C1=O (stereo not drawn)	9%
Cc1cccc(C(=O)N2CCc3cc(CNC(=O)c4ccco4)ccc32)c1	4%
O=C(NCc1cccnc1)[C@@H]1C[C@@H](c2ccc(F)cc2)N(CCOc2ccccc2)C1	8.9µM*
CC1=C[C@@H](CNC(=O)C(C)C)[C@H](C(C)C)C[C@H]1Cc1nc2ncccc2[nH]1	-3%[44.1 µM]
CCOc1ccc(NC(=O)NC(C)c2c(-n3cccc3)sc(C)c2C)cc1 (stereo not drawn)	-23%
CS(=O)(=O)c1ccc(OC[C@H]2C[C@@H](NCc3ccc(F)cc3)[C@H](O)[C@@H]2O)cc1	-22%
COCCc1noc([C@@H]2CC(F)(F)CN2C(=O)C2CC=CC2)n1	-9%
Cc1c(C(=O)N2CCCCCC2)c(S(=O)(=O)N(Cc2ccccc2)C(C)(C)C)c(C)n1C	13µM*
CC1CCC(NC(=O)c2cc3c(Cl)nc4ccccc4c3s2)CC1 (stereo not drawn)	27%
COCCOc1ccc(C(=O)N[C@@H]2CN(C3CCN(C)CC3)CCC[C@H]2O)cc1	-18%[44.1 µM]
COc1ccc2nc3n(c2c1)[C@@H](CNS(=O)(=O)c1ccccc1)COC3	8.9µM*
Cn1nccc1C(=O)N1CCCC1c1nc(C2CCOCC2)no1 (stereo not drawn)	28%
COc1ccc(CNC(=O)c2cc3c(n2C)CCN(Cc2ccccc2)C3)cc1OC	-26%
SMILES	Pf Dd2 inh
O=C(CCCn1c(=O)[nH]c2ccc(Br)cc2c1=O)N1CCN(c2cccc(Cl)c2)CC1	i
O=C(Cn1ncc2c3ccccc3n(Cc3ccccc3)c2c1=O)N1CCCCCC1	3%
Cc1c(-c2ccc(Cl)cc2)c(=O)oc2c(CN3CCN(C)CC3)c(O)ccc12	10µM*
Cc1ccc(S(=O)(=O)c2nc(-c3cccc(C)c3)oc2N2CCN(c3ccccc3)CC2)cc1	10µM*
COCCO[C@H]1C(=O)N(C2CCN(C(=O)Nc3ccccc3F)CC2)[C@H]1c1ccncc1	25%
COc1ccc(N2CCN(C(CNC(=O)C(=O)NCc3cccnc3)c3cccnc3)CC2)cc1 (stereo not drawn)	-15%[0.594 µM]
c1cc(-c2cc3c(ccn3Cc3ccncc3)c(N3CCOCC3)n2)c2cc[nH]c2c1	i
Cc1ccc(C(=O)c2cn(Cc3ccccc3)c3ccccc3c2=O)cc1	i
O=C(COCC1CCCO1)N1CCc2onc(-c3ccc4c(c3)OCO4)c2C1 (stereo not drawn)	-10%
COc1ccc(N2CC(NC(=O)c3ccc(S(=O)(=O)N4CCCCC4)cc3)CC2=O)cc1OC (stereo not drawn)	i
COc1ccc(CN[C@@H]2CCC[C@@H](C(=O)NCc3cc(C)on3)CC(=O)N(C)C2)cc1	11%[44.1 µM]
COc1ccc(OC)c(CN2CCC3(CC2)OC(=O)N(Cc2ccccc2C#N)C3(C)c2ccccc2)c1 (stereo not drawn)	-25%
Cc1ccc(NC(=O)c2sc3nc(-c4cccs4)ccc3c2N)cc1F	-4%
Cc1ccc(-n2c(-c3ccco3)nc3c(cnn3-c3ccc(C)cc3)c2=O)cc1	11µM*
COc1ccc(-c2cnnn2-c2ccc(NC(=O)c3ccccc3OC)cc2)cc1	28%
COc1ccc(CNC(=O)C(C)n2ccc3cc(S(=O)(=O)N4CCCC4)ccc32)cc1OC (stereo not drawn)	i
COc1cncc(Nc2ncc(-c3cccc(N(C)C)c3)c3c2OCC3)c1	7.1µM*
O=C(Nc1cc(Cl)cc(Cl)c1)c1ccn2nccc2c1	5%[44.1 µM]
COc1cccc(CN2C(=O)OC3(CCN(Cc4ccccc4OC)CC3)C2(C)c2cccnc2)c1 (stereo not drawn)	1.1µM*
Cc1cc(N2CCCCC2)nc2ccc(NC(=O)c3ccc(F)cc3)cc12	i
O=C(c1ccc(F)c(F)c1)N1CCC2(CC1)N=C(c1ccc(Cl)cc1)NO2	i
CCCS(=O)(=O)N1CCC(C(=O)N2CCCCCCNC(=O)CC2)CC1	-6%
Cc1cc(Cl)ccc1OCC(=O)N1[C@@H]2CC[C@H]1CC(NC(=O)c1ccncc1)C2 (stereo partly drawn)	i
N#Cc1ccc(CN2CCCN(S(=O)(=O)c3ccccc3)CCC(=O)NCC2)cc1	i
O=C(c1cccc(-n2cnnc2)c1)N1CCCCCC1c1cccc(F)c1 (stereo not drawn)	-28%
SMILES	Pf Dd2 inh
O=C(Cc1ccccc1)N1CCC(c2n[nH]c(=O)n2Cc2ccc(F)cc2)CC1	i
CC(C)Oc1cccc(-c2cn(C)c(=O)n3cc(CN4CCOCC4)nc23)c1	i
COCC(=O)N(C)C1CCCc2ccccc21 (stereo not drawn)	-23%[44.1 µM]
Cc1ccccc1Cn1c(CN2CCCC(C)C2)nc2c1c(=O)n(C)c(=O)n2C (stereo not drawn)	9%
COc1cccc(CN2C(=O)OC3(CCN(C(=O)CCc4cccnc4)CC3)C2(C)c2cccnc2)c1 (stereo not drawn)	i
CCCNC(=O)C(NC(=O)c1ccc(C)cc1)C1CCN(C(=O)c2ccc3c(c2)OCO3)CC1 (stereo not drawn)	i
CC(=O)N1CC2(CCN(Cc3cccc(C(N)=O)c3)C2)Cc2ccccc21 (stereo not drawn)	-18%
CNC(=O)[C@@H]1CN(C(=O)c2cc3ccc(OC)cc3[nH]2)C[C@H]1C1CCN(C)CC1	10%
COc1ccc(Cn2c(C(=O)O)c(CNC3CCCC3)c3ccc(C)cc32)cc1	61%
CC1(c2noc(C3CC3)n2)CCN(C(=O)CCc2nc3ccc(Cl)cc3[nH]2)CC1	i
Cc1cccc(N2CCN(C(=O)c3cnn(-c4ccccc4)c3C3CCN(C(=O)OC(C)(C)C)CC3)CC2)c1C	10µM*
OCC1(Cc2cccc(Cl)c2)CCCNC1 (stereo not drawn)	11µM*
CCNC(=O)CCc1c(C)nn(-c2ccc(F)cc2)c1Oc1ccccc1C	i
